Our source for the growth values is PubChem BioAssay (NCI).

Compounds without any hit were thinned out: in the full panel of roughly 83,000, 20% have a hit.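 The endpoint reported here, percent growth, reads 100 for growth as untreated, 0 for no net growth and -100 for all cells dead.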 Values without a mark were called inactive. The source made the active and inactive calls. How the source made its calls: active means growth percent below 10; inactive means the rest.

This test has as its system HL-60(TB) leukemia. Nature of the test: NCI-60 one-dose screen, 48 h (100 = growth as untreated, 0 = no growth, -100 = all killed). The following applies: 10 µM unless noted.
On to `CC1=N/C(=C\c2ccc(N(C)C)cc2)C(=O)N1CCc1ccc(S(N)(=O)=O)cc1`, for which the growth was 102%.
Then `O=C1NC(=O)c2c1c1c3cc(Br)ccc3[nH]c1c1oc3ccc(F)cc3c21`, with 44.6%.
Under `CCCCCCCCc1ccc(C(=O)Nc2ccc(C)c(OP(=O)(O)O)c2)cc1` stands 78.4%; under `O=C1NC(=S)/C(=C/c2cn(-c3ccccc3)nc2-c2ccccc2)S1`, 21%.
Then `CN1CCc2c(sc3ncnc(N/N=C/c4cn(-c5ccccc5)nc4-c4ccc(Br)cc4)c23)C1`, with -4.94% (active); and `COc1ccc([C@H]2C(C(=O)c3ccc(Cl)cc3)C3(N[C@@H]2c2ccccc2)C(=O)Nc2ccc(Br)cc23)cc1` (stereo partly drawn), with 15.3%.
For the compound `CCOP(=O)(OCCCl)c1nc(-c2ccc(C)cc2)oc1NCc1ccccc1` (stereo not drawn), the growth was 71.9%.
Under `CN1C(=O)/C(=C\C(=O)c2cc3ccccc3oc2=O)c2ccccc21` stands 79.3%; under `COc1ccc2cc([C@H](C)C(=O)N/N=C/c3ccc(Br)cc3)ccc2c1`, 91.3%; under `CCOP(=O)(OCC)O[C@H]1CC[C@]2(C)[C@H]3CC[C@@H]4[C@@H]([C@](C)(O)CCC=C(C)C)CC[C@@]4(C)[C@]3(C)CC[C@H]2C1(C)C`, 0.463% (active).
`Cc1ccc(CNC(=O)Cc2ccc3c(c2)CN(C2CCC(=O)NC2=O)C3=O)cc1` (stereo not drawn): the growth is -23.1% (active).
Then `O=c1[nH]c(=O)c2c(-c3cc4ccccc4oc3=O)ccnc2[nH]1`, with 106%; and `COc1cc(OC)c2c3nc4cc(C)c(C)cc4nc3n(CCN(C)C)c2c1`, with 52.9%.
